Here are results for 21 molecules from PubChem BioAssay (NCI).

Assay [1] can be described thus: NCI Yeast Anticancer Drug Screen. Data for the rad50 strain (AID 155).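 Also: 0% = growth of vehicle-only cultures of the same strain.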 The settings on record: S. cerevisiae rad50 strain growth inhibition; at 50.0 µM; stronger effect = higher value. An outline of the steps: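 Readout: growth inhibition relative to vehicle-treated cultures. Compound exposure was carried out in a genetically defined yeast strain deficient in DNA damage repair.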

The nature of assay [2]: NCI Yeast Anticancer Drug Screen. Data for the mec2-1 strain (AID 157). The note with it: S. cerevisiae mec2-1 strain, at 50.0 µM, stronger effect = higher value. An outline of the steps:
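Test agents were screened against the mec2-1 yeast strain, with defined DNA repair or cell cycle alteration. Growth was scored as inhibition against vehicle-only controls.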

Assay [3] is described as follows: NCI Yeast Anticancer Drug Screen. Data for the sgs1 mgt1 strain (AID 161).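 Also: 0% = growth of cultures given vehicle only.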 The note with it: S. cerevisiae sgs1 mgt1 strain, at 50.0 µM, stronger effect = higher value. An outline of the steps:
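Read-out: growth inhibition vs vehicle controls. Cells: mutant yeast strain deficient in DNA damage repair.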

The nature of assay [4]: NCI Yeast Anticancer Drug Screen. Data for the cln2 rad14 strain (AID 165).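 Also: 0% = growth equal to vehicle treated cultures.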 The note with it: S. cerevisiae cln2 rad14 strain, at 50.0 µM, stronger effect = higher value. The method in brief: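 Growth of compound-exposed yeast (cln2 rad14 genotype) measured and expressed as inhibition relative to vehicle.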
Assay [5] in a line: NCI Yeast Anticancer Drug Screen. Data for the bub3 strain (AID 167). The note with it: S. cerevisiae bub3 mutant strain, at 50.0 µM, stronger effect = higher value. The method in brief:
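Readout: yeast growth inhibition, expressed relative to vehicle-only wells. The test organism is a mutant strain from a panel with lesions in DNA repair or checkpoint genes.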

Assay [6] can be described thus: NCI Yeast Anticancer Drug Screen. Data for the mlh1 rad18 strain (AID 175). The settings on record: S. cerevisiae mlh1 rad18 strain growth inhibition; at 50.0 µM; stronger effect = higher value. An outline of the steps: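 In this whole-cell yeast screen, a strain with altered DNA damage repair is challenged with compound, and its growth is measured against matched vehicle-treated controls.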

About 79,000 compounds went through this panel and 15% of them were active in at least one assay; those are over-represented in the sample as a whole. Unmarked numbers belong to inactive results. Calls of active or inactive are those of the source. Rule as the data show it: active = growth inhibition above about 70%; inactive = the rest.

With `Cc1ccc(/C=C2/NC(=S)SC2=O)cc1`, the growth inhibition in assay [1] is -14.1%; in assay [2] it was -3.6%; in assay [3] it was 14.6%; in assay [4], 12%; in assay [5], 1.75%; in assay [6] it was -30.4%.
Take `CCOC(=O)/C(C#N)=C\NC(=O)NC`: the growth inhibition in assay [1] is 3%; in assay [2] it was 2.3%; in assay [3] it was 2.2%; in assay [4], -18.4%; in assay [5] it was -5.25%; in assay [6], -0.5%.
As for `C1CC2CC1C13OC1C1(CC1)C1OC213` (stereo unspecified), the growth inhibition in assay [1] was -4.5%; in assay [2], 11.6%; in assay [3], -40.5%; in assay [4], -28.4%; in assay [5] it was -20.2%; in assay [6] it was -45.5%.
In the case of `Cc1ccc(C(=O)/C=C/c2ccc(N(C)C)cc2)cc1`, the growth inhibition is 38.8% in assay [1]; 1.95% in assay [2]; 34.8% in assay [3]; 30.9% in assay [4]; 29.4% in assay [5]; 43.8% in assay [6].
Turning to `CS(=O)(=O)CC1=Nc2nnc(CCCCCCCc3nnc4n3C(=O)C(CS(C)(=O)=O)=N4)n2C1=O`, the growth inhibition in assay [1] is -17%; in assay [2], 5.1%; in assay [3], 5.55%; in assay [4] it was -12.1%; in assay [5], -5.15%; in assay [6] it was -7.95%.
As for `O=C(CCn1[nH]c(=O)c(Cl)c(Cl)c1=O)NO`, the growth inhibition in assay [1] is -21.3%; in assay [2], -14.1%; in assay [3], -9.75%; in assay [4] it was 3.35%; in assay [5], -19.1%; in assay [6], -13.9%.
As for `CCCCCCC1OCC(CC)(CC)CO1`, the growth inhibition in assay [1] is 11.8%; in assay [2] it was -12.4%; in assay [3] it was -18.9%; in assay [4], -26.5%; in assay [5], -15.6%; in assay [6] it was 26.4%.
As for `Cc1nc2ccccc2nc1CCO`, the growth inhibition in assay [1] was -12.7%; in assay [2], -0.15%; in assay [3], -3.85%; in assay [4], -24.2%; in assay [5], -24.8%; in assay [6] it was -8.8%.
For `Cc1ccc2cc(N(C)C)ccc2[n+]1C`, the growth inhibition in assay [1] is 29.9%; in assay [2], 24.1%; in assay [3], 39.9%; in assay [4], 34.4%; in assay [5] it was 22.2%; in assay [6], 30.8%.
Take `CCC(SC)C(=O)N(C)c1ccccc1` (stereo unspecified): the growth inhibition in assay [1] is -8.5%; in assay [2] it was -15.3%; in assay [3], 1.25%; in assay [4], -10.3%; in assay [5], -13.1%; in assay [6] it was -3%.
`COc1ccccc1C(C)C`: the growth inhibition was -11.1% in assay [1]; -3.8% in assay [2]; -0.85% in assay [3]; -21.8% in assay [4]; -6.45% in assay [5]; -16.2% in assay [6].
For `Nc1ccccc1CN1C(=O)CCC1=O`, the growth inhibition was 0.25% in assay [1]; -6.8% in assay [2]; -12.4% in assay [3]; -14.9% in assay [4]; -10.1% in assay [5]; -14.2% in assay [6].
As to `O=C1C(c2ccccc2Cl)[C@H]2CC=C[C@H]2N1O` (stereo partly specified), the growth inhibition is -26.1% in assay [1]; -39.2% in assay [2]; -8.4% in assay [3]; 6.65% in assay [4]; -21.6% in assay [5]; -5.35% in assay [6].
Regarding `CCN(CC)C(=O)CNC(=O)C(c1ccccc1)c1ccccc1`, the growth inhibition in assay [1] is 4.25%; in assay [2], -6.2%; in assay [3], 1.4%; in assay [4] it was -9.7%; in assay [5], 6.35%; in assay [6], -8.05%.
In the case of `Cc1ccc(NC(=O)c2cc3c(cc2Cl)Sc2nccn2S3(=O)=O)cc1`, the growth inhibition was 21.7% in assay [1]; 11.3% in assay [2]; 12.7% in assay [3]; -25.9% in assay [4]; 11.4% in assay [5]; 39.1% in assay [6].
`CC/C=N/Nc1ccc([N+](=O)[O-])cc1[N+](=O)[O-]`: the growth inhibition was 15.6% in assay [1]; -9.1% in assay [2]; 4.6% in assay [3]; 3.3% in assay [4]; 1.6% in assay [5]; 22.6% in assay [6].
With `CNC(=O)NC1C(O)COC(OC)C1O` (stereo unspecified), the growth inhibition in assay [1] is -2.65%; in assay [2], 3.4%; in assay [3], -0.6%; in assay [4] it was -37.1%; in assay [5] it was -4.15%; in assay [6], 0.25%.
For the molecule `BrC1CCC(OCc2ccccc2)C(OCc2ccccc2)C1` (stereo unspecified), the growth inhibition in assay [1] is -10.8%; in assay [2], 7.25%; in assay [3], 13.8%; in assay [4], 8.85%; in assay [5], 10.7%; in assay [6] it was -0.95%.
As for `Brc1ccc(C2NC(c3ccccc3)c3c(ccc4ccccc34)O2)cc1` (stereo unspecified), the growth inhibition in assay [1] is 90% (active); in assay [2], 77.7% (active); in assay [3] it was 90.9% (active); in assay [4], 61.2%; in assay [5], 52.3%; in assay [6], 86.4% (active).
For the molecule `CSc1nc(NC2OC(CO)C(O)C(O)C2O)c(Br)c(=O)n1C` (stereo unspecified), the growth inhibition is 0.4% in assay [1]; -1.7% in assay [2]; -6.3% in assay [3]; -8.75% in assay [4]; -2.75% in assay [5]; 20.1% in assay [6].
With `C=CCN1C(SC)=NC(=O)C1(c1ccccc1)c1ccccc1`, the growth inhibition was 14.8% in assay [1]; 9.95% in assay [2]; 8.75% in assay [3]; -10.2% in assay [4]; 10.2% in assay [5]; 22.8% in assay [6].
